From PubChem BioAssay (NCI) come the findings set out here.

Structures are written as SMILES. The panel holds about 79,000 compounds, 15% with a hit somewhere; the sample as a whole holds those more often. A number with no mark means an inactive call. The source made the active and inactive calls. Rule as the data show it: active = growth inhibition above about 70%; inactive = the rest.

Test [1] in a line: NCI Yeast Anticancer Drug Screen. Data for the rad50 strain (AID 155).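 Also: 0% = growth of vehicle-only cultures of the same strain.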 The note with it: S. cerevisiae rad50 strain growth inhibition, stronger effect = higher value. In short, it runs like this: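 Readout: growth inhibition relative to vehicle-treated cultures. Compound exposure was carried out in a genetically defined yeast strain deficient in DNA damage repair.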
Test [2] is described as follows: NCI Yeast Anticancer Drug Screen. Data for the mec2-1 strain (AID 157). The settings on record: S. cerevisiae mec2-1 strain, stronger effect = higher value. Summed up: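 Mutant yeast (mec2-1) grown with compound; growth inhibition relative to vehicle control reported.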
Test [3] can be described thus: NCI Yeast Anticancer Drug Screen. Data for the sgs1 mgt1 strain (AID 161).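 Also: 0% = growth of cultures given vehicle only.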 The note with it: S. cerevisiae sgs1 mgt1 strain, stronger effect = higher value. In short, it runs like this: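 Compounds are added to genetically altered yeast, and growth is compared with cultures given vehicle alone to give percent inhibition.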
Test [4] is described as follows: NCI Yeast Anticancer Drug Screen. Data for the cln2 rad14 strain (AID 165).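 Also: 0% = growth equal to vehicle treated cultures.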 The settings on record: S. cerevisiae cln2 rad14 strain, stronger effect = higher value. In short, it runs like this:
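Readout is yeast growth inhibition versus vehicle-treated controls, using a strain with cln2 and rad14 alterations exposed to compound.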

Test [5] in a line: NCI Yeast Anticancer Drug Screen. Data for the bub3 strain (AID 167). The settings on record: S. cerevisiae bub3 mutant strain, stronger effect = higher value. In short, it runs like this: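 Readout: yeast growth inhibition, expressed relative to vehicle-only wells. The test organism is a mutant strain from a panel with lesions in DNA repair or checkpoint genes.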
Test [6] can be described thus: NCI Yeast Anticancer Drug Screen. Data for the mlh1 rad18 strain (AID 175). The note with it: S. cerevisiae mlh1 rad18 strain growth inhibition, stronger effect = higher value. Summed up: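 Genetically defined yeast (DNA repair-deficient) exposed to compounds; growth inhibition determined relative to vehicle.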
[7] abbreviates: at 5.0 µM (retest, dose inferred, filed as 0.5).
Setting [8] is: at 50.0 µM (retest, dose inferred, filed as 5.0).

As for `CCNCC(O)COc1ccc2c(c1)[n+]([O-])nc(N)[n+]2[O-]` (stereo not given), the growth inhibition in test [1] (setting [7]) is 39%; in test [1] (setting [8]), 75% (active); in test [1] (at 50.0 µM), 61.1%; in test [2] (setting [7]), 31%; in test [2] (setting [8]), 88% (active); in test [2] (at 50.0 µM) it was 70% (active). Further, the growth inhibition in test [3] (setting [7]) is 42%; in test [3] (setting [8]), 60%; in test [3] (at 50.0 µM), 62.8%; in test [4] (setting [7]) it was 42%; in test [4] (setting [8]), 41%; in test [4] (at 50.0 µM), 40.9%. In addition, the growth inhibition was 47% in test [5] (setting [7]); 84% (active) in test [5] (setting [8]); 63% in test [5] (at 50.0 µM); 50% in test [6] (setting [7]); 91% (active) in test [6] (setting [8]); 58.8% in test [6] (at 50.0 µM).

`Oc1c(Cl)c(Cl)c2ncccc2c1Cl`: the growth inhibition was 14% in test [1] (setting [7]); 13% in test [1] (setting [8]); 55.8% in test [1] (at 50.0 µM); 10% in test [2] (setting [7]); 13% in test [2] (setting [8]); -8.8% in test [2] (at 50.0 µM). Further, the growth inhibition is 11% in test [3] (setting [7]); 15% in test [3] (setting [8]); 49% in test [3] (at 50.0 µM); 4% in test [4] (setting [7]); 5% in test [4] (setting [8]); -26.4% in test [4] (at 50.0 µM). The growth inhibition in test [5] (setting [7]) is 5%; in test [5] (setting [8]) it was 37%; in test [5] (at 50.0 µM) it was 48.6%; in test [6] (setting [7]) it was 7%; in test [6] (setting [8]), 12%; in test [6] (at 50.0 µM) it was 45.5%.

For `O=C1c2ccccc2C(=O)c2c1ccc(O)c2O.[Cu]`, the growth inhibition in test [1] (setting [7]) was 87% (active); in test [1] (setting [8]), 92% (active); in test [1] (at 50.0 µM) it was 98% (active); in test [2] (setting [7]), 41%; in test [2] (setting [8]) it was 95% (active); in test [2] (at 50.0 µM), 96.7% (active). For the same compound, the growth inhibition in test [3] (setting [7]) is 99% (active); in test [3] (setting [8]) it was 96% (active); in test [3] (at 50.0 µM), 96.9% (active); in test [4] (setting [7]) it was 26%; in test [4] (setting [8]), 91% (active); in test [4] (at 50.0 µM) it was 33.1%. Besides, the growth inhibition in test [5] (setting [7]) is 86% (active); in test [5] (setting [8]) it was 94% (active); in test [5] (at 50.0 µM), 93.6% (active); in test [6] (setting [7]), 66%; in test [6] (setting [8]) it was 94% (active); in test [6] (at 50.0 µM) it was 96.8% (active).

Regarding `O=C(O)CC(C(=O)O)C(c1cccc2ccccc12)c1cccc2ccc3ccccc3c12` (stereo not given), the growth inhibition was 6% in test [1] (setting [7]); 98% (active) in test [1] (setting [8]); 98.3% (active) in test [1] (at 50.0 µM); 5% in test [2] (setting [7]); 99% (active) in test [2] (setting [8]); 98.2% (active) in test [2] (at 50.0 µM). Moreover, the growth inhibition in test [3] (setting [7]) was -5%; in test [3] (setting [8]), 99% (active); in test [3] (at 50.0 µM), 98.3% (active); in test [4] (setting [7]) it was 4%; in test [4] (setting [8]), 98% (active); in test [4] (at 50.0 µM), 98.7% (active). Also, the growth inhibition in test [5] (setting [7]) was 4%; in test [5] (setting [8]) it was 99% (active); in test [5] (at 50.0 µM) it was 98.7% (active); in test [6] (setting [7]), 7%; in test [6] (setting [8]), 99% (active); in test [6] (at 50.0 µM), 97.8% (active).

On to `N=C(N)SCc1nc(-c2ccc(Cl)cc2)no1`, for which the growth inhibition in test [1] (setting [7]) is 18%; in test [1] (setting [8]) it was 77% (active); in test [1] (at 50.0 µM), 94.3% (active); in test [2] (setting [7]), 8%; in test [2] (setting [8]), 57%; in test [2] (at 50.0 µM) it was 87.5% (active). Further, the growth inhibition in test [3] (setting [7]) is 0%; in test [3] (setting [8]), 78% (active); in test [3] (at 50.0 µM), 90.1% (active); in test [4] (setting [7]), 0%; in test [4] (setting [8]), 61%; in test [4] (at 50.0 µM) it was 70% (active). In addition, the growth inhibition is -4% in test [5] (setting [7]); 72% (active) in test [5] (setting [8]); 94% (active) in test [5] (at 50.0 µM); -10% in test [6] (setting [7]); 64% in test [6] (setting [8]); 84.9% (active) in test [6] (at 50.0 µM).

As to `NN=C(CC(O)(C(F)(F)Cl)C(F)(F)Cl)CC(O)(C(F)(F)Cl)C(F)(F)Cl`, the growth inhibition is 32% in test [1] (setting [7]); 99% (active) in test [1] (setting [8]); 98.9% (active) in test [1] (at 50.0 µM); 32% in test [2] (setting [7]); 99% (active) in test [2] (setting [8]); 99.2% (active) in test [2] (at 50.0 µM). For the same compound, the growth inhibition in test [3] (setting [7]) was 26%; in test [3] (setting [8]), 99% (active); in test [3] (at 50.0 µM), 99.1% (active); in test [4] (setting [7]), 33%; in test [4] (setting [8]), 100% (active); in test [4] (at 50.0 µM), 99.3% (active). Moreover, the growth inhibition in test [5] (setting [7]) was 6%; in test [5] (setting [8]), 100% (active); in test [5] (at 50.0 µM), 99% (active); in test [6] (setting [7]), 38%; in test [6] (setting [8]), 99% (active); in test [6] (at 50.0 µM), 98.8% (active).

On to `CCC1(O)c2ccccc2C(O)(CC)c2ccccc21` (stereo not given), for which the growth inhibition in test [1] (setting [7]) is 11%; in test [1] (setting [8]), 28%; in test [1] (at 50.0 µM) it was 74% (active); in test [2] (setting [7]), 3%; in test [2] (setting [8]), 40%; in test [2] (at 50.0 µM), 89.6% (active). Moreover, the growth inhibition in test [3] (setting [7]) was 5%; in test [3] (setting [8]), 53%; in test [3] (at 50.0 µM), 23.4%; in test [4] (setting [7]), 3%; in test [4] (setting [8]) it was 21%; in test [4] (at 50.0 µM), 96.5% (active). For the same compound, the growth inhibition in test [5] (setting [7]) was 7%; in test [5] (setting [8]), 54%; in test [5] (at 50.0 µM), 97% (active); in test [6] (setting [7]), 14%; in test [6] (setting [8]), 68%; in test [6] (at 50.0 µM), 97.7% (active).

Take `O=[N+]([O-])c1ccc(S)c(Cl)c1`: the growth inhibition was 16% in test [1] (setting [7]); 95% (active) in test [1] (setting [8]); 95.5% (active) in test [1] (at 50.0 µM); 20% in test [2] (setting [7]); 95% (active) in test [2] (setting [8]); 87.7% (active) in test [2] (at 50.0 µM). Besides, the growth inhibition in test [3] (setting [7]) is 28%; in test [3] (setting [8]), 95% (active); in test [3] (at 50.0 µM) it was 90.3% (active); in test [4] (setting [7]), 0%; in test [4] (setting [8]), 55%; in test [4] (at 50.0 µM), 52.6%. Further, the growth inhibition in test [5] (setting [7]) is 14%; in test [5] (setting [8]), 95% (active); in test [5] (at 50.0 µM), 87.2% (active); in test [6] (setting [7]), 45%; in test [6] (setting [8]) it was 95% (active); in test [6] (at 50.0 µM) it was 93.5% (active).

As to `Nc1ccccc1Sc1ccc(F)cc1[N+](=O)[O-]`, the growth inhibition was -6% in test [1] (setting [7]); 85% (active) in test [1] (setting [8]); 71% (active) in test [1] (at 50.0 µM); -19% in test [2] (setting [7]); 26% in test [2] (setting [8]); 89.8% (active) in test [2] (at 50.0 µM). Further, the growth inhibition in test [3] (setting [7]) is 2%; in test [3] (setting [8]), 76% (active); in test [3] (at 50.0 µM), 89.1% (active); in test [4] (setting [7]) it was -6%; in test [4] (setting [8]), 59%; in test [4] (at 50.0 µM), 72.3% (active). Moreover, the growth inhibition in test [5] (setting [7]) was -3%; in test [5] (setting [8]), 85% (active); in test [5] (at 50.0 µM), 88.8% (active); in test [6] (setting [7]) it was -4%; in test [6] (setting [8]), 93% (active); in test [6] (at 50.0 µM) it was 88.5% (active).

Consider `CCCCC1=NCCc2c1cc1c([nH]c3ccccc31)c2C`, for which the growth inhibition was -3% in test [1] (setting [7]); 57% in test [1] (setting [8]); 9.2% in test [1] (at 50.0 µM); -19% in test [2] (setting [7]); 7% in test [2] (setting [8]); 46.2% in test [2] (at 50.0 µM). The growth inhibition in test [3] (setting [7]) was -8%; in test [3] (setting [8]) it was 85% (active); in test [3] (at 50.0 µM) it was 52.5%; in test [4] (setting [7]), -1%; in test [4] (setting [8]), 26%; in test [4] (at 50.0 µM), 48%. For the same compound, the growth inhibition in test [5] (setting [7]) was -3%; in test [5] (setting [8]), 35%; in test [5] (at 50.0 µM) it was 76% (active); in test [6] (setting [7]), 3%; in test [6] (setting [8]), 97% (active); in test [6] (at 50.0 µM) it was 56.4%.
